In PubChem BioAssay (NCI):
The panel holds about 83,000 compounds, 20% with a hit somewhere; the sample as a whole holds those more often.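 Method: cells in 96-well plates; compound added at one concentration; 48 h incubation; percent growth measured; values under 10 scored active.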 Unmarked numbers belong to inactive results. The source made the active and inactive calls.

Tests used:
Experiment in all cases: NCI-60 one-dose screen, 48 h (100 = growth as untreated, 0 = no growth, -100 = all killed)
Conditions in all cases: 10 µM unless noted
[1] = test system: BT-549 breast
[2] = test system: MDA-MB-435 melanoma
[3] = test system: SW-620 colon
[4] = test system: MCF7 breast
[5] = test system: HCT-116 colon
[6] = test system: HCC-2998 colon
[7] = test system: KM12 colon

Compound	growth [1]	growth [2]	growth [3]	growth [4]	growth [5]	growth [6]	growth [7]
Clc1nc(Cl)c2ncn(-c3ccccc3)c2n1	86.2%	64.5%	36.5%	54.8%	32.1%	100%	79.5%
C[C@]12CC[C@@H]3c4ccc(O)c([N+](=O)[O-])c4CC[C@H]3[C@@H]1CC[C@@H]2NS(=O)(=O)c1cccc(Br)c1	29.3%	10.7%	44.5%	14.6%	21.8%	51.2%	17.4%
COC(=O)CC1=C(C)/C(=C/c2[nH]c(-c3ccc[nH]3)cc2OC)N=C1C	22.3%	-4.71% (active)	4.66% (active)	-3.82% (active)	-33.6% (active)	11.3%	10.2%
O=C(CN1CCCCC1)Sc1nnc2sc3ccccc3n12	104%	111%	101%	92.9%	95.3%	116%	104%
Cc1ccc(NC(=O)Nc2ccc(-c3cccnc3)cc2N2CCC(CO)CC2)cc1	25.2%	4.25% (active)	20.3%	9.77% (active)	8.43% (active)	14.1%	20.1%
COc1cc(C2NC(c3ccc(Cl)cc3)C(C)C(=NC(=O)c3cnccn3)C2C)cc(OC)c1OC (centres undefined)	102%	108%	114%	93.1%	78.9%	129%	90.7%
O=C1NC(=O)/C(=C\c2ccccc2)C2=C1CCCC2	35%	-76.3% (active)	-50.2% (active)	-49% (active)	18.8%	123%	18%
O=C1CCCN1C1CCN(Cc2cc3ccccc3[nH]c2=O)c2ccccc21 (centres undefined)	98.2%	93.5%	96.3%	92.8%	82.6%	96.4%	98.1%
Cc1nn(-c2ccccc2)c2nc(Cl)c(/C=C/C(=O)c3ccccc3)c(-c3ccccc3)c12	87.9%	103%	112%	96.1%	95.5%	103%	106%
COc1cc(/C=C2\COc3ccc(O)cc3C2=O)cc(OC)c1	66.1%	20.1%	2.07% (active)	8.22% (active)	0.249% (active)	109%	17.4%
CCOc1nc(-c2ccccc2)cc2c(O)c(C(=O)n3nc(C)cc3C)[nH]c(=O)c12	99.9%	112%	115%	101%	101%	112%	106%
O=C1/C(=N/O)CCc2ccccc21	102%	95.6%	95%	96.3%	83.6%	103%	89.3%
CC(=O)NC1(C(=O)O)CCCC1	118%	123%	103%	97.8%	112%	138%	119%
CN1C(=O)/C(=C/c2nc(-c3cccc(F)c3)n3ccccc23)c2ccccc21	90.9%	93.6%	84.6%	44.3%	44.5%	99.4%	94.1%
Cc1cc(C)n2nc(SCC(=O)Nc3sc4c(c3C(N)=O)CCC4)nc2n1	99.6%	108%	100%	107%	97.2%	118%	114%
CCOC(=O)C1C(=O)OC2CCCCC21 (centres undefined)	97.5%	114%	110%	95.4%	101%	106%	109%
CCN(CC)CCNc1ccc(Cl)cc1Cl	106%	111%	104%	107%	96.8%	97.4%	110%
COc1cc(C(=O)/C=C/c2cccnc2Nc2ccccc2)cc(OC)c1OC	-55.5% (active)	-23.3% (active)	-84% (active)	-73% (active)	-94.9% (active)	-76.7% (active)	-88.2% (active)
CC(=O)c1ccc2c3c(n(C)c2c1)CCCC3	96.5%	97.8%	110%	95.9%	99.1%	93.7%	112%

Compound	growth [1]	growth [2]	growth [3]	growth [4]	growth [5]	growth [6]	growth [7]
COC(=O)CCC1=C(CC(=O)OC)C(C)=N/C1=C\c1[nH]c(-c2ccc[nH]2)cc1OC	52.3%	17.3%	21.5%	3.83% (active)	9.33% (active)	33.7%	28.1%
COc1ccc2nc3cc(Cl)ccc3c(Nc3cc(C(C)C)c(O)cc3C)c2c1	57%	30.8%	21.8%	15.5%	1.48% (active)	37.5%	8.35% (active)
CCC(CC)NCCCCCNc1cc(OC)cc2cccnc12	88%	107%	95.4%	58.4%	90.5%	117%	98.6%
COc1cc(C2NC(c3ccc(Cl)cc3)C(C)/C(=N/NC(N)=S)C2C)cc(OC)c1OC (centres undefined)	111%	107%	106%	90.3%	73.1%	126%	88.6%
Cc1cc(NC(=O)Nc2cccc3ccccc23)no1	79.9%	101%	109%	84%	95%	104%	112%
O=C(c1ccccc1)c1ccccc1Cl	85.8%	102%	106%	107%	101%	117%	96%
CSc1ncc2ncn(C3OC(CO)C(O)C3O)c2n1 (centres undefined)	118%	104%	96.5%	122%	102%	124%	113%
Cc1nn(-c2ccccc2)c2ncc3c(c12)C(=O)N(Cc1ccccc1)C3=O	76.4%	90.7%	61%	58.8%	10.5%	63%	85.8%
Cc1ccc(C=C2C(Cl)=C(Cl)C(Cl)=C2Cl)cc1	-31.3% (active)	-61.9% (active)	-77.9% (active)	-23.8% (active)	-100% (active)	-94.8% (active)	-79.6% (active)
COc1cccc(-c2nnc(N)o2)c1	87.4%	105%	103%	101%	100%	83.3%	106%
S=C(Nc1ccc(C2=NCCN2)cc1)Nc1ccc(C2=NCCN2)cc1	87.9%	102%	107%	103%	107%	104%	101%
O=C1c2nsnc2C(=O)c2c(F)c(F)c(F)c(F)c21	-96.7% (active)	-67.9% (active)	-57.3% (active)	-45.1% (active)	-93.1% (active)	-22.4% (active)	-44% (active)
NCCCc1nnc(CCC(=O)c2nc3ccccc3[nH]2)o1	103%	105%	108%	91.4%	100%	98.1%	115%
O=C(CCc1nnc2sc(Cc3ccccc3Cl)nn12)c1nc2ccccc2[nH]1	96.7%	101%	98.8%	71.6%	85.1%	102%	95.8%
CCc1ccc(CCN2C(=O)c3ccccc3C2=O)nc1	116%	98.9%	107%	89.5%	109%	112%	103%
O=C(Nc1cccc(-n2cc(-c3ccncc3)c(-c3ccc(O)c(Cl)c3)n2)c1)Nc1ccc(Cl)c(C(F)(F)F)c1	-12.6% (active)	-61.6% (active)	8.96% (active)	-7.24% (active)	-8.62% (active)	14.7%	-25.2% (active)
[O-]/[N+](=C\C=C\c1ccccc1)c1ccccc1	109%	108%	104%	96.3%	102%	103%	100%
CC(=O)Oc1ccc(C2OC(c3ccc4ccccc4c3OC(C)=O)=NN2C(C)=O)c(OC(C)=O)c1 (centres undefined)	31%	33.6%	32%	15.6%	20.6%	29.9%	19.7%
